Measurements reported in the supplement of paper PMC4894684.
Structures can show the parent of a compound that is named as a salt. ± gives the standard deviation of the averaged measurements.

The compounds below were run on Toxoplasma gondii RH (in HFF) (assay: parasite growth relative to the screen mean (all compounds = 100%); higher = less inhibition of parasite growth). Details: 5 µM; 72 h; oxygen 21 %.
Summary of the method: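 RH β-Gal–GFP Toxoplasma at MOI 1:5 was used to infect confluent human foreskin fibroblasts in 96-well plates within 2 h of pin-transferring compounds to 5 µM final. After 72 h at 21% O2, parasite number was determined by CPRG β-Gal assay against standard curves on the same plate. Growth is relative to the screen mean and averaged over two screens, with all compounds = 100%.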

Compound | parasite growth
Nc1nc(NCC2CCC(CNS(=O)(=O)c3cccc4ccccc34)CC2)nc2ccccc12 (stereo not drawn) | < 0%
O=C(c1ccc(F)cc1)C1CCN(CCn2c(=O)[nH]c3ccccc3c2=O)CC1 [Ketanserin tartrate] | 183 ± 33%
O=C1C=CC(=O)C2=C1C1c3ccccc3C2c2ccccc21 | 137 ± 48%
O=C(Nc1ccccc1)C12CC1C(=NO)c1ccccc1O2 (stereo not drawn) | 77.3 ± 29%
COc1ccc(C2CNC(=O)C2)cc1OC1CCCC1 (stereo not drawn) [Rolipram] | 92.1 ± 23%
CCOC(=O)c1ncc2[nH]c3cccc(OC(C)C)c3c2c1C | 101 ± 26%
COc1c(C)c2c(c(O)c1C/C=C(\C)CCC(=O)O)C(=O)OC2 [Mycophenolic acid] | < 0%
CCN(CC)CC1CCCCN1CC(=O)N1c2ccccc2C(=O)Nc2cccnc21 (stereo not drawn) | 146 ± 36%
COC(=O)/C=C/c1cccc(N(Cc2ccc(-c3ccc(N(C)C)cc3)cc2)C(=O)C2CCCCC2)c1 [Fexaramine] | 159 ± 7.7%
N[C@H](C(=O)O)c1ccc(O)c(C(=O)O)c1 [(S)-3-Carboxy-4-hydroxyphenylglycine] | 153 ± 9.2%
CC(C)N1Cc2cc(S(C)(=O)=O)ccc2N(CCN2CC=C(c3c[nH]c4cc(F)ccc34)CC2)S1(=O)=O | 181 ± 36%
CC(Cc1ccccc1)(NC(=O)CN)c1ccccc1 (stereo not drawn) [Remacemide hydrochloride] | 129 ± 5.9%
CCC(NC(C)C)C(O)c1ccc(O)c2[nH]c(=O)ccc12 (stereo not drawn) [Procaterol hydrochloride] | 132 ± 21%
c1ccc2sc(N3CCN(Cc4ccc5c(c4)OCO5)CC3)nc2c1 [2-[1-(4-Piperonyl)piperazinyl]benzothiazole] | 113 ± 20%
c1ccc(C(O[C@@H]2CCCN(CCc3ccc4c(c3)OCO4)C2)c2ccccc2)cc1 [Zamifenacin fumarate] | 128 ± 20%
CCN(CC)CCOCCOC(=O)C1(c2ccccc2)CCCC1 [Carbetapentane citrate] | 137 ± 18%
NCCNC(=O)c1ccc(Cl)cn1 [Lazabemide hydrochloride] | 109 ± 28%
CC(=O)Nc1ccc(O)cc1 [Acetaminophen] | 105 ± 2.7%
O=C(O)c1ccc(-c2c[nH]c3ncc(-c4ccccc4)cc23)cc1C1CCCC1 | 46.2 ± 9.6%

Compound | parasite growth
CC(C)(C)NC[C@H](O)COc1nsnc1N1CCOCC1 [(S)-Timolol maleate] | 119 ± 1.7%
CCOC(=O)C1=C(C)NC(=S)NC1c1cccc(O)c1 (stereo not drawn) [Monastrol] | 126 ± 29%
O=C1c2ccccc2CCC1CNCCc1ccc(O)cc1 (stereo not drawn) [HEAT hydrochloride] | 68.1 ± 13%
CCc1nn(CCCN2CCN(c3cccc(Cl)c3)CC2)c(=O)n1CCOc1ccccc1 [Nefazodone hydrochloride] | 139 ± 7.4%
CCc1c2c(nc3ccc(O)cc13)-c1cc3c(c(=O)n1C2)COC(=O)[C@]3(O)CC | 110.2 ± 0.25%
O=C(O)C1(C(=O)O)CCC1.[NH2-].[NH2-].[Pt+2] [Carboplatin] | 136 ± 19%
N[C@@H](C(=O)O)c1ccc(C(=O)O)c(C(=O)O)c1 | 117 ± 7.7%
O=C(NCCN1CCCCC1)c1ccc(I)cc1 [N-[2-(Piperidinylamino)ethyl]-4-iodobenzamide] | 118 ± 12%
O=C1OC(OC(=O)c2cccnc2Nc2cccc(C(F)(F)F)c2)c2ccccc21 (stereo not drawn) [Talniflumate] | 113 ± 28%
O=S(=O)(NCCNC/C=C/c1ccc(Br)cc1)c1cccc2cnccc12 [H 89 dihydrochloride] | 26.2 ± 27%
CN1CCc2cc(Cl)c(O)cc2[C@@H](c2ccccc2)C1 | 120 ± 46%
Oc1cc(O)cc(/C=C/c2ccc(O)c(O)c2)c1 [Piceatannol] | 145 ± 42%
N=C(N)NC(=N)Nc1ccccc1 [1-Phenylbiguanide hydrochloride] | 91.9 ± 21%
COC1CCC(C(=O)c2ccc3nc4c(cc3c2)CCCO4)CC1 (stereo not drawn) | 136 ± 27%
N#Cc1ccccc1OCC(O)CNCCNC(=O)Nc1ccccc1 (stereo not drawn) | 137 ± 18%
O=c1ncccn1[C@@H]1O[C@H](CO)[C@@H](O)[C@H]1O [Zebularine] | 119 ± 12%
COc1ccc(C(=O)Nc2sc3c(c2C(N)=O)CCCC3)cc1OC | 112 ± 5.8%
N#C/C(=C\c1ccc(O)c(O)c1)C(=O)NCc1ccccc1 | 148 ± 13%
COc1ccc(C2CC(c3c(O)cc(C)oc3=O)=NCCS2)c(OC)c1 (stereo not drawn) | 69.6 ± 9.3%
